Where a structure was tested more than once in an assay, its records may differ in their call. Active and inactive are the calls of the source. The calls were made as follows: active = hit-call score of the fitted dose curve at least 0.9, where 1 is the maximum; inactive = score below 0.9.
Legend:
[1] = ATG_CRE_CIS: Attagene CIS-FACTORIAL HepG2 Assay for human cAMP Responsive Element (CRE) binding protein 3 (AID 2282926); details: HepG2 CRE cis-reporter, Attagene multiplexed mRNA; actives raise or lower the signal
Outline: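 We dosed HepG2 cells bearing multiple cis-promoter reporter units for 24 h and measured reporter mRNA by RT-PCR with capillary electrophoresis detection. Bidirectional concentration-response fitting used DMSO as negative control.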

[2] = target: CCAAT/enhancer-binding protein beta (Homo sapiens) (UniProt P17676); assay: ATG_C_EBP_CIS: Attagene CIS-FACTORIAL HepG2 Assay for human CCAAT/Enhancer Binding Protein (C/EBP) beta (AID 2282927); details: HepG2 Attagene cis-factorial transcription factor reporter; actives raise or lower the signal
Sequence of CCAAT/enhancer-binding protein beta (Homo sapiens) (P17676 whole entry, looked up): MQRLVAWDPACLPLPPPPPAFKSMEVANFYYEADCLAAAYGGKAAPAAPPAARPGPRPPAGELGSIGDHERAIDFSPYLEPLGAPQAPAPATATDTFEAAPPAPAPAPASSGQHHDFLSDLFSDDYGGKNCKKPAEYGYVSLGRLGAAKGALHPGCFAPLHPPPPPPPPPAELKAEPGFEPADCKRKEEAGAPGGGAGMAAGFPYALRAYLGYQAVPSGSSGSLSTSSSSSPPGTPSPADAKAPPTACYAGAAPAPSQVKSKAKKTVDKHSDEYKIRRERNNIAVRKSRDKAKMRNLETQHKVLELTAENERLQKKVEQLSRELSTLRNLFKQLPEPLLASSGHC
Outline: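 HepG2, transient MRTU transfection, 24 h treatment. RT-PCR plus CE fluorescence; DMSO negative control, bidirectional fit.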

[3] = ATG_CMV_CIS: Attagene CIS-FACTORIAL HepG2 Assay for human CMV (Internal Marker) (AID 2282928); details: HepG2 CMV promoter reporter, transcription factor profiling; actives raise or lower the signal;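 also: endpoint acts as a background internal control marker rather than a target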
Outline: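 Endogenous transcription factor activity read in HepG2 via transfected cis-promoter reporter units. After 24 h dosing, reporter mRNA measured by RT-PCR/capillary electrophoresis; gain or loss of signal fit relative to DMSO.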

[4] = ATG_DR4_LXR_CIS: Attagene CIS-FACTORIAL HepG2 Assay for human Liver X Receptor (LXR), DR4 submotif (AID 2282929); details: HepG2 Attagene DR4 cis-reporter, mRNA transcription; actives raise or lower the signal
Outline: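 DR4 cis-reporter in HepG2, 24 h exposure. Detection: RT-PCR, 6-FAM labelling, CE fragment analysis. Endpoint fitted bidirectionally, DMSO = baseline.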

[5] = target: Aryl hydrocarbon receptor (Homo sapiens) (UniProt P35869); assay: ATG_Ahr_CIS: Attagene CIS-FACTORIAL HepG2 Assay for human Aryl Hydrocarbon Receptor (Ahr) (AID 2282930); details: HepG2 AhR cis-factorial reporter transcription; actives raise or lower the signal
Sequence of Aryl hydrocarbon receptor (Homo sapiens) (P35869 whole entry, looked up): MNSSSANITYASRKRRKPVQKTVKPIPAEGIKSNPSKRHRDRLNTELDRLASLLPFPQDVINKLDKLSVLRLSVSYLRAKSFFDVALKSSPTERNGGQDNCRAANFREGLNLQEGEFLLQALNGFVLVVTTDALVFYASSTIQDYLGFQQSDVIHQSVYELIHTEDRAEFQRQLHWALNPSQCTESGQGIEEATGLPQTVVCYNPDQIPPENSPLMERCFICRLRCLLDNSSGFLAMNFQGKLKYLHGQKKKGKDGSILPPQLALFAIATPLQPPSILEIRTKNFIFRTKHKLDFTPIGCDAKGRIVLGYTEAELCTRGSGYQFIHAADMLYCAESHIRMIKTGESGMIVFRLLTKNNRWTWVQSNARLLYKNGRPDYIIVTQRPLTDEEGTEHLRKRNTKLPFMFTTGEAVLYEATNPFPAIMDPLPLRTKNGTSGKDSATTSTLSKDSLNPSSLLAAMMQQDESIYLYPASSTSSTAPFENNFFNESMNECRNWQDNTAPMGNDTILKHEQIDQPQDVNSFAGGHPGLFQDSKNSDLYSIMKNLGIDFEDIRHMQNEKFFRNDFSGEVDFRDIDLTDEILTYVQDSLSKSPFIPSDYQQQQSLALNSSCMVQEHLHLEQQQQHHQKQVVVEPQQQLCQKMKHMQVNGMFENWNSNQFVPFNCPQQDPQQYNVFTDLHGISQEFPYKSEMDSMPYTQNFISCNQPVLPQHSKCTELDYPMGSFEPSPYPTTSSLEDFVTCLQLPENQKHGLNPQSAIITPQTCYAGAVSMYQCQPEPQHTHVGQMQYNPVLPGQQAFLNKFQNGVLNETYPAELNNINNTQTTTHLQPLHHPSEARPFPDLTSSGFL
Outline: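 Endogenous factor activity is tracked through cis-promoter reporter units transfected into HepG2 cells. Transcript levels at 24 h are read by fluorescent RT-PCR and capillary electrophoresis, with activity in either direction scored relative to DMSO.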

[6] = ATG_AP_1_CIS: Attagene CIS-FACTORIAL HepG2 Assay for human Activator Protein 1 (AP-1) (AID 2282931); details: HepG2 Attagene cis-factorial AP-1 reporter mRNA; actives raise or lower the signal
Outline: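 Cis-regulated reporter units transiently expressed in HepG2 report endogenous transcription-factor activity. Signal: reporter mRNA at 24 h, via RT-PCR and fluorescent capillary electrophoresis. Endpoint derived by bidirectional fitting, DMSO as negative control.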

[7] = ATG_AP_2_CIS: Attagene CIS-FACTORIAL HepG2 Assay for human Activator Protein 2 (AP-2) (AID 2282932); details: HepG2 AP-2 cis-reporter, Attagene transcription factor profiling; actives raise or lower the signal
Outline: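 Multiplexed mRNA reporter assay in HepG2: cis-regulated units report endogenous factor activity after 24 h treatment. Fluorescence from capillary electrophoresis of RT-PCR products gives the signal, with DMSO as baseline.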

[8] = ATG_BRE_CIS: Attagene CIS-FACTORIAL HepG2 Assay for human Bone Morphogenetic Protein (BMP) Response Element (BRE) (AID 2282933); details: HepG2 BMP response element reporter, Attagene transcription factor profiling; actives raise or lower the signal
Outline: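 Endogenous transcription factor activity read in transiently transfected HepG2 cells after 24 h chemical exposure. Bidirectional curve fitting against DMSO; readout is reporter transcript level by RT-PCR with capillary electrophoresis of labelled products.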

[9] = target: Retinoic acid receptor alpha (Homo sapiens) (UniProt P10276); assay: ATG_DR5_RAR_CIS: Attagene CIS-FACTORIAL HepG2 Assay for human Retinoic Acid Receptor Alpha (RARE), DR5 submotif (AID 2282934); details: HepG2 Attagene cis-factorial RARE DR5 reporter, mRNA; actives raise or lower the signal;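 as to AC50: reporter responds to endogenous RAR alpha beta and gamma in HepG2 not RARA alone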
Sequence of Retinoic acid receptor alpha (Homo sapiens) (P10276 whole entry, looked up): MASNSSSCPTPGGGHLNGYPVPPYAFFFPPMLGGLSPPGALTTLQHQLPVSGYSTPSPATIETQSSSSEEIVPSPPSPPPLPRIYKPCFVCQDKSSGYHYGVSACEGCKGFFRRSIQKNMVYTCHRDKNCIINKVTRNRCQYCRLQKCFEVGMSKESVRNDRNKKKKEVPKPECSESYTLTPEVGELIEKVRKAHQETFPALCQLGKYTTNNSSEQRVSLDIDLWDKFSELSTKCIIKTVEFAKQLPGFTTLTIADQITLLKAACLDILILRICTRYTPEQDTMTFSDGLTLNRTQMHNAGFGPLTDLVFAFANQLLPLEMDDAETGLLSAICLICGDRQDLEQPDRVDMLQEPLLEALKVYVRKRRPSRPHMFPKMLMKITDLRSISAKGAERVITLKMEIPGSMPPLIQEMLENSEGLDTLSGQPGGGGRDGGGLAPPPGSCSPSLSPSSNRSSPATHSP
Outline: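 After 24 h of chemical exposure, transiently transfected HepG2 cells were lysed for total RNA; the DR5-regulated reporter transcript was quantified via RT-PCR and capillary electrophoresis, with activity fitted bidirectionally against DMSO.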

[10] = target: Transcription factor E2F1 (Homo sapiens) (UniProt Q01094); assay: ATG_E2F_CIS: Attagene CIS-FACTORIAL HepG2 Assay for human E2F Transcription Factor 1 (AID 2282935); details: HepG2 Attagene cis-reporter, E2F reporter RNA transcripts; actives raise or lower the signal
Sequence of Transcription factor E2F1 (Homo sapiens) (Q01094 whole entry, looked up): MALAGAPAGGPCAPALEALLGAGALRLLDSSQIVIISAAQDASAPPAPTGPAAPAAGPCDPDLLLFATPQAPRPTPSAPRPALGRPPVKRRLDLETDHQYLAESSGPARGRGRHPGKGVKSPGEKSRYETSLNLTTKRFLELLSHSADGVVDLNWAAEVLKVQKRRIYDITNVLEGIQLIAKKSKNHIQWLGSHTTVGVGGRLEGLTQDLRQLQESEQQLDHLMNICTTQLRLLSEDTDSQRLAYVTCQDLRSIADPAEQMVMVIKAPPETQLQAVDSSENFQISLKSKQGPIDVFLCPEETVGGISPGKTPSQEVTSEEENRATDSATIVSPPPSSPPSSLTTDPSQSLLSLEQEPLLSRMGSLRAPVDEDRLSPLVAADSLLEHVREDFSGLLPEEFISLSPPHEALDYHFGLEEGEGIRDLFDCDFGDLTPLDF
Outline: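 Measures reporter transcript levels via RT-PCR with capillary electrophoresis detection in HepG2 cells harboring cis-regulated reporter units; 24 h post-dose; bidirectional curve fitting with DMSO as baseline.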

[11] = ATG_E_Box_CIS: Attagene CIS-FACTORIAL HepG2 Assay for human Enhancer Box (E-box) (AID 2282936); details: HepG2 E-box cis-reporter transcription, actives raise or lower the signal
Outline: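 First, HepG2 cells receive multiple cis-regulated reporter constructs by transient transfection. Next, chemicals are applied for 24 h. Finally, reporter mRNA is quantified via RT-PCR and capillary electrophoresis, with DMSO as baseline.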

[12] = ATG_M_61_CIS: Attagene CIS-FACTORIAL HepG2 Assay for M61 Transcription Factor (Internal Marker) (AID 2282937); details: HepG2 Attagene CIS-FACTORIAL M61 internal marker reporter; actives raise or lower the signal
Outline: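 Background-control endpoint: HepG2 cells with cis-regulated reporter constructs, 24 h exposure, reporter mRNA detected via fluorescent primer extension and capillary electrophoresis; values from bidirectional fitting with DMSO baseline.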

[13] = ATG_EGR_CIS: Attagene CIS-FACTORIAL HepG2 Assay for human Early Growth Response 1 (EGR1) (AID 2282938); details: HepG2 Attagene CIS-FACTORIAL EGR reporter mRNA; actives raise or lower the signal
Outline: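 Endpoint derived by bidirectional fitting versus DMSO vehicle. Method: cis-promoter reporter units transfected into HepG2, 24 h dosing, RNA isolation, RT-PCR with 6-FAM primer extension and HpaI digestion, then capillary electrophoresis fluorescence detection.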

[14] = ATG_M_19_CIS: Attagene CIS-FACTORIAL HepG2 Assay for M19 Transcription Factor (Internal Marker) (AID 2282939); details: HepG2 Attagene CIS-FACTORIAL M19 internal marker reporter; actives raise or lower the signal
Outline: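 Internal marker readout, fitted in both directions against DMSO, from HepG2 cells carrying transfected cis-element reporter constructs; RT-PCR and capillary electrophoresis of reporter mRNA after 24 h exposure.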

[15] = APR_HepG2_P-H2AX_24hr: Apredica 24-hour HepG2 Assay for H2AX Phosphorylation (AID 2282920); details: high-content imaging, actives raise or lower the signal
Outline: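 Signal comes from a FITC-labeled secondary detecting phospho-histone H2A.x in fixed HepG2 cells, quantified by automated imaging at 20x. Dosing ran 24 hr across 0.39–200 uM with 0.5% v/v DMSO.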

[16] = APR_HepG2_StressKinase_72hr: Apredica 72-hour HepG2 Assay for Stress Kinase (AID 2282921); details: HepG2 stress kinase (phospho-c-Jun) imaging, actives raise or lower the signal
Outline: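 Fluorescence intensity of Cy3-tagged anti-phospho-c-Jun antibody, quantified per cell from Hoechst-defined nuclei across six images per well, served as the read-out following 72 h exposure (0.39–200 uM, 0.5% v/v DMSO).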

[17] = APR_HepG2_StressKinase_24hr: Apredica 24-hour HepG2 Assay for Stress Kinase (AID 2282922); details: HepG2 stress kinase (phospho-c-Jun) imaging, actives raise or lower the signal
Outline: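 HepG2 cells exposed 24 h to 0.39–200 uM compound in duplicate (0.5% v/v DMSO final). Cells fixed in 3.7% formaldehyde, permeabilized and immunostained for phospho-c-Jun; read by high-content fluorescence imaging, fitted bidirectionally against DMSO.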

[18] = APR_HepG2_NuclearSize_72hr: Apredica 72-hour HepG2 Assay for Nuclear Size (AID 2282925); details: high-content imaging, actives raise or lower the signal
Outline: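 HepG2 cells dosed 72 h at 0.39–200 uM (10 concentrations, duplicate) in 0.5% v/v DMSO final. Fixed, Hoechst 33342-stained nuclei imaged; nuclear diameter measured by automated image analysis. Bidirectional fit versus DMSO.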

[19] = APR_HepG2_MitoMass_72hr: Apredica 72-hour HepG2 Assay for Mitochondrial Mass (AID 2282924); details: high-content imaging, actives raise or lower the signal;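 also: MitoTracker Red CMXRos stain intensity per cell imaged as mitochondrial mass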
Outline: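 HepG2 cells dosed 72 hr at 0.39–200 uM (0.5% DMSO), in duplicate. MitoTracker Red CMXRos 250 nM loaded 30 min before formaldehyde fixation; high-content fluorescence imaging, bidirectional fit versus DMSO.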

Measured: AC50

Brc1c(Br)c(Br)c(Oc2c(Br)c(Br)c(Br)c(Br)c2Br)c(Br)c1Br
not listed: [15] | [16] | [17] | [18] | [19]
inactive: all other assays above

COc1ccccc1N
active: [5] 78.3 µM
inactive: [15] | [16] | [17] | [18] | [1] | [2] | [3] | [4] | [5] | [6] | [7] | [8] | [9] | [10] | [11] | [12] | [13] | [14]

Clc1cccc(Cl)c1Cl
not listed: [3] | [6] | [11]
inactive: all other assays above

CCCCCCCCCCCCc1cccc(S(=O)(=O)O)c1
active: [4] 30 µM | [9] 39.8 µM
not listed: [5] | [14]
inactive: all other assays above

CC(C)(C)c1ccccc1O
active: [1] 174 µM | [2] 163 µM | [4] 100 µM | [6] 75.5 µM | [13] 156 µM
not listed: [9]
inactive: all other assays above

CC(C)(C1CCC(O)CC1)C1CCC(O)CC1 (centres undefined)
not listed: [14] | [15] | [16] | [17] | [18] | [19]
inactive: all other assays above

N#Cc1ccncc1
not listed: [13] | [14] | [15] | [16] | [17] | [18] | [19]
inactive: all other assays above

COc1ccc([N+](=O)[O-])cc1O
not listed: [15] | [16] | [17] | [18] | [19]
inactive: all other assays above

CC(C)(C#N)N=NC(C)(C)C#N
not listed: [11] | [15] | [16] | [17] | [18] | [19]
inactive: all other assays above

Brc1ccc(Oc2c(Br)cc(Br)cc2Br)c(Br)c1
not listed: [15] | [16] | [17] | [18] | [19]
inactive: all other assays above

CNC(=O)CSP(=O)(OC)OC
not listed: [15] | [16] | [17] | [18] | [19]
inactive: all other assays above

CCCSP(=S)(OCC)Oc1ccc(SC)cc1 (centres undefined)
not listed: [15] | [16] | [17] | [18] | [19]
inactive: all other assays above

C=CC(=O)NC(C)(C)CC(C)=O
not listed: [11] | [15] | [16] | [17] | [18] | [19]
inactive: all other assays above

C[C@H]1C(=O)O[C@@H]2CCN3CC=C(COC(=O)[C@](C)(O)[C@]1(C)O)[C@H]23
not listed: [13] | [15] | [16] | [17] | [18] | [19]
inactive: all other assays above

C=C(C)C(=O)OCC(CC)CCCC (centres undefined)
not listed: [15] | [16] | [17] | [18] | [19]
inactive: all other assays above

COC(=O)c1cc(Oc2ccc(Cl)cc2Cl)ccc1[N+](=O)[O-]
active: [5] 17 µM | [8] 64.1 µM
not listed: [13] | [15] | [16] | [17] | [18] | [19]
inactive: all other assays above

CC(C)[C@H](C(=O)OC(C#N)c1cccc(Oc2ccccc2)c1)c1ccc(OC(F)F)cc1 (some centres undefined)
not listed: [13] | [15] | [16] | [17] | [18] | [19]
inactive: all other assays above
